# From PubChem
# IL-1B inflam inh: inflammasome signaling inhibition, IL-1 beta readout. THP-1 LPS/ATP IL-1B secretion, AlphaLISA, 16 h; hits give low values. activity change, % at 57.5 µM. actives 4.7% (n = 360,000). AID 743279; in the data active = activity change below about -50%; inconclusive = mostly about -30% to -49%; note: % is set by controls: 0 for no effect and ±100 for the full control effect
#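 Secreted IL-1B measured by AlphaLISA bead assay after 16 h compound exposure of THP-1 cells; compounds (final up to 57.5 uM) added 1 h before LPS (250 ng/mL) and ATP (1.25 mM) stimulation; lower signal means less secretion.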
# ClpP mod: qHTS Assay for Activators of ClpP. purified B. subtilis ClpP, FRET peptide cleavage, 20 min. Potency, µM (titrated, usually from 57.5 µM), without a hit: at the top dose activity change, negative = active. AID 651965, 2013. actives 1.9% (n = 340,000); active = well fitted falling curve with a large enough effect; inconclusive = small, poorly fitted or top-dose-only effect; inactive = no such curve, though single readings can be large or run the other way; note: potency is the fitted concentration of half-maximal effect; the source files actives as falling curves though it sought activators and does not explain the sign; nearly all actives have a fitted effect of over 65% in size
# Target sequence (P80244 whole entry, looked up): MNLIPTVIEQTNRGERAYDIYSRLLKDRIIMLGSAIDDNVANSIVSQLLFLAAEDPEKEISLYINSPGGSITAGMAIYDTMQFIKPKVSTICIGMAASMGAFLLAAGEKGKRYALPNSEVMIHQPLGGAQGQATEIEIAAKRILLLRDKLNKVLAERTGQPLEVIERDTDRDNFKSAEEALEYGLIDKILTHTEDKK
#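 FRET quenching reversal measured ClpP activation: 10 microg/mL B. subtilis ClpP at pH 8 with the FRET-FV decapeptide, read at 430 nm after 320 nm excitation. The 20-min minus 0-min signal was scaled between DMSO/no-enzyme wells and ADEP (5.8 microM final).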
# DT40 TDP1 no CPT: qHTS for Inhibitors of human tyrosyl-DNA phosphodiesterase 1 (TDP1): qHTS in cells in absence of CPT. Potency, µM (top dose mostly 46.2 µM), for inactives: top-dose activity change, negative = growth inhibition, actives largely listed as inhibitors. AID 686978, 2013. DT40 Tdp1-/- hTDP1 cells, no CPT, ATP luminescence, 48 h. actives 15% (n = 420,000); note: potency is the fitted concentration of half-maximal effect; % is set by controls: 0 for no effect and ±100 for the full control effect; nearly all actives have a fitted effect of over 55% in size
#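 Compound effects on proliferation are scored in DT40 Tdp1-/-;hTDP1 cells in the absence of CPT. ATP levels (CellTiter-Glo luminescence) are recorded after a ≥48 hr, 37 °C incubation.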
# D3 antag: D3 dopamine receptor (human) antagonism | actives 2.5% (n = 360,000) | P35462 | D3R cells, DiscoveRx beta-arrestin luminescence, antagonist mode; hits give low values | max response, negative = inhibition, %; in the data active = max response below about -50%; inconclusive = no clear call, values can overlap the other calls; note: % is set by controls: 0 for no effect and ±100 for the full control effect
# Target sequence (P35462 whole entry, looked up): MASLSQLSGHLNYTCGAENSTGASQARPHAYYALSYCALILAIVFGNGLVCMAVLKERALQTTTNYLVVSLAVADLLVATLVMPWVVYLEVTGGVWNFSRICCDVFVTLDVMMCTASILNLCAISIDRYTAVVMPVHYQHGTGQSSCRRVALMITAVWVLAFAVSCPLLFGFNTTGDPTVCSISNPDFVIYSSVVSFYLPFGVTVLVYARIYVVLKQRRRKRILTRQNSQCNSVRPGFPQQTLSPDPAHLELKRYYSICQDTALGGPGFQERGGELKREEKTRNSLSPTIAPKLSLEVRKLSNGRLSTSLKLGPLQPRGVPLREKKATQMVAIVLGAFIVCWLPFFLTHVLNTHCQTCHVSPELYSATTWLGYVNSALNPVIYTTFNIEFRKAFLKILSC
#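 Cells expressing the human receptor were seeded at 1500 cells/well, incubated overnight at 37 degrees C in 5% CO2, then exposed to library compounds with dopamine controls for 90 minutes at 37 degrees C before luminescent detection.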
# DRD3 agonist: agonists of human D3 dopamine receptor; P35462; D3R DiscoveRx beta-arrestin cells, luminescence, 90 min; max activation, %; actives 0.58% (n = 410,000); AID 652048; in the data active = max activation above about 30%; note: 0% is about no effect
#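 Agonist-mode cell screen: cells plated at 1500/well and incubated overnight at 37 °C, then exposed to library compounds for 90 min at 37 °C. Detection reagent was added for 30–60 min at room temperature, and luminescence was read.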
# DT40 TDP1 CPT: DT40-hTDP1 cell growth loss with CPT; chicken DT40 Tdp1-/-;hTDP1 cells + 20 nM CPT, ATP luminescence, 48 h; Potency, µM (doses to about 46.2 µM), for inactives: at the top dose activity change, negative = growth inhibition, most hits filed as inhibitors; actives 12% (n = 420,000); AID 686979; note: potency is the fitted concentration of half-maximal effect; % is set by controls: 0 for no effect and ±100 for the full control effect; nearly all actives have a fitted effect of over 55% in size
#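 Cell growth measured by CellTiter-Glo luminescence after a minimum 48 h, 37 C compound exposure with 20 nM CPT in Tdp1-knockout DT40 cells stably expressing hTDP1, seeded 400/well; qHTS titration format.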
# * hit, by the source's call; ? = inconclusive; . = not tested or not shown. This is a sample that favours compounds with a hit; in the whole collection about 21% have one here. Unless noted, calls come from the whole dose curve; as a rule, active = well fitted inhibition curve with a large enough effect; inconclusive = small, poorly fitted or top-dose-only effect; inactive = flat fitted curve, though single readings scatter.
SMILES,IL-1B inflam inh,ClpP mod,DT40 TDP1 no CPT,D3 antag,DRD3 agonist,DT40 TDP1 CPT
CCCCCCC[n+]1ccc(C)c2ccccc21,.,-26%,0.45µM*,.,.,0.45µM*
Cc1oc(-c2ccccc2Cl)nc1CSCC(=O)NC1CCCC1,?,3%,-8%,-9,-4,-3%
Cc1ccc(Cn2c(CNS(=O)(=O)c3ccc(F)c(Cl)c3)nc3cccnc32)cc1,.,-1%,-37%,.,-25,-15%
Cc1ccc(NC2Sc3ccccc3NC2=O)cc1 (configuration not stated),25,.,?,9,-10,?
O=C(CN1CCOCC1)Nc1ccc(-c2nc3ccccc3[nH]2)cc1,2,25µM*,-1%,-15,-1,-12%
Cc1c(C(=O)N2CCCCC2C)sc2nc3n(c(=O)c12)CCC3 (configuration not stated),11,-3%,0%,-1,1,-10%
CCOc1ccccc1NC(=O)CCCNC(=O)c1ccc(Cl)cc1,28,.,-16%,14,4,7%
CCN(CC)c1ccc(NC(=O)c2ccco2)cc1,-13,-1%,-13%,5,-7,-7%
CCCCn1c(N)c(N(CC(C)C)C(=O)c2cccc(OCc3ccccc3)c2)c(=O)[nH]c1=O,-22,3%,?,-19,-5,?
N#C/C(=C(/O)COC(=O)CSc1ccc2ccccc2c1)c1nc2ccccc2[nH]1,-105*,-6%,2.9µM*,-13,0,5.2µM*
Cc1cccc(C)c1-n1ncc(C(=O)Nc2ccc3c(c2)OCCO3)c1C1CCN(C(=O)OC(C)(C)C)CC1,.,-3%,?,.,5,?
CCCCCN(C(=O)CCC(=O)OCC(=O)c1ccc(CCC)cc1)c1c(N)n(CCCC)c(=O)[nH]c1=O,?,-8%,?,?,-7,?
O=C(Nc1ccc(F)cc1F)c1ccc(-n2cccn2)nc1,16,1%,?,13,6,?
CN1/C(=C\C(=O)COC(=O)CNC(=O)c2ccc3ccccc3c2)C(C)(C)c2ccccc21,68,-18%,10µM*,19,1,18µM*
CCCCn1c(SCC(=O)c2ccccc2)nc2c(sc3ccccc32)c1=O,.,-5%,-16%,.,-2,-12%
Nc1ncnc2c1ncn2CCOCP(=O)(O)O,.,.,-11%,.,-9,-11%
COc1ccc(-c2ccc(C(=O)Nc3ccc(OC)nc3)c3occc23)c(C)c1,8,35µM*,15µM*,9,3,0.37µM*
CCOC(=O)OCC/C(SC(=O)OCC)=C(\C)N(C=O)Cc1cnc(C)nc1N,.,.,-1%,.,-2,3%
COc1ccc(OC)c(NC(=O)c2ccno2)c1,8,.,-11%,-7,11,11%
CCOC(=O)c1cnn(CCOC(=O)C2CC2)c1NC(=O)C1CC1,13,0%,-6%,-99*,8,-6%
OC[C@@H]1CN(Cc2ccc(F)cc2)C[C@H](n2cnc3c(N4CCN(c5ccccc5)CC4)ncnc32)O1,-1,-2%,10µM*,20,14,18µM*
Cc1ccc(-c2noc(CCC(=O)NCCN3CCc4ccccc4C3)n2)cc1,-15,-2%,?,-76*,-15,?
O=C(Nc1ccc2c(c1)OCO2)C1Cc2c(-c3ccc4c(c3)OCO4)ccnc2O1 (configuration not stated),-2,4%,6.5µM*,-9,7,6.5µM*
Cc1ccc(C)c(S(=O)(=O)c2cn(C)c3cc(N4CCCCC4C)c(F)cc3c2=O)c1 (configuration not stated),.,?,21µM*,.,-20,21µM*
Cc1cc(C)cc(NC(=O)c2cc(C)n(Cc3cccs3)c2C)c1,-9,.,18µM*,?,-6,29µM*
SMILES,IL-1B inflam inh,ClpP mod,DT40 TDP1 no CPT,D3 antag,DRD3 agonist,DT40 TDP1 CPT
COc1cccc(OC)c1NC(=O)Cn1nc(C)c2ccccc2c1=O,9,?,?,14,5,?
Cc1ccccc1CNC(=O)c1ccc(CSCc2ccccc2)cc1,-23,-25%,21µM*,11,-4,?
CCOc1ccc(NC(=O)C(C)n2c(=O)cc(-c3ccccc3)c3c(C)nn(C)c32)cc1 (configuration not stated),.,-9%,-7%,.,-3,-5%
CCCc1[nH]n(-c2ccc([N+](=O)[O-])cc2)c(=O)c1C(C)=NCc1ccncc1,24,.,?,-3,4,?
COC(=O)c1ccccc1NC(=O)CSc1nnc(-c2cccnc2)o1,19,.,-6%,-10,-7,5%
O=C1CC(Sc2ccc(Cl)cc2)C(=O)N1Cc1ccncc1 (configuration not stated),-3,0%,18µM*,12,4,23µM*
C[C@H](CO)N1C[C@H](C)[C@@H](CN(C)S(=O)(=O)c2cccs2)Oc2c(NC(=O)C3CC3)cccc2C1=O,21,-1%,9%,39,8,8%
CCCOc1ccc(/C=C2\SC(N)=NC2=O)cc1OC,4,-4%,?,16,-1,-13%
CNc1nc(Cl)nc2c1ncn2-c1ccccc1,0,1%,-7%,-11,1,10%
CCOc1ccc(Nc2nc(N)nc(CSC(=S)N3CCN(c4ccccc4)CC3)n2)cc1,-1,-1%,18µM*,-6,14,15µM*
CCOc1ccc2nc(NC(=S)N(C)C)sc2c1,-14,1%,1.2µM*,14,5,1.3µM*
Cc1cc(C)c(OCC(=O)N/N=C/c2ccc3c(c2)OCO3)c(C)c1,7,1%,5.8µM*,22,26,2.9µM*
CC(=O)Nc1cccc(Oc2ncnc3scc(-c4ccc(C(C)C)cc4)c23)c1,-52*,-6%,1.2µM*,8,1,1.3µM*
COc1ccccc1CNC(=O)c1cnn(-c2ccc(F)cc2F)c1C1CCN(C(=O)OC(C)(C)C)CC1,.,2%,?,.,0,16µM*
O=C(O)CN(CC(=O)O)CC(=O)O,-13,0%,-4%,-73*,-46,1%
COc1ccc(/C=C\c2nc(=O)c3ccccc3o2)cc1,-4,.,7.3µM*,-27,4,?
